# Inconclusive results are not listed. Values without a mark were called inactive. Calls come from the whole dose curve; as a rule, active = well fitted inhibition curve with a large enough effect; inconclusive = small, poorly fitted or top-dose-only effect; inactive = flat fitted curve, though single readings scatter. Square brackets hold non-standard residues; d marks the D form. Peptide text beside a SMILES is read from it. 2Abz = Nc1ccccc1C(=O)O
# Biological target: Aldehyde dehydrogenase, mitochondrial (Homo sapiens) (UniProt P05091)
# Experiment: qHTS for Inhibitors of the Aldehyde Dehydrogenase Family (ALDH2) Primary screen (AID 2061308);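 note: plate controls were vehicle for no effect and reference inhibitor for full effect; nearly all actives have a fitted effect of over 55% in size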
# Conditions: ALDH2 enzyme inhibition qHTS, 1536-well; series mostly up to 56 µM; activity change, negative = inhibition: at the top concentration
row,Structure (SMILES),"activity change, negative = inhibition"
1,OC[C@@]1(O)CO[C@H](OC[C@H]2O[C@@H](OC(CCCCc3ccc(O)cc3)CCc3ccc(O)cc3)[C@H](O[C@H]3OC[C@](O)(CO)[C@H]3O)[C@@H](O)[C@@H]2O)[C@@H]1O (stereo not given in full),3.88% [at 16.9 µM]
2,C[C@H](O)[C@H](O)/C=C/c1cccc(O)c1CO,-5.59%
3,C[C@@H]1O[C@@H](OC[C@H]2O[C@@H](OC(CCCCc3ccc(O)cc3)CCc3ccc(O)cc3)[C@H](O)[C@@H](O)[C@@H]2O)[C@H](O)[C@H](O)[C@H]1O (stereo not given in full),2.23% [at 16.9 µM]
4,CC1(C)CC2C(O)C3=C(CC(C)(O)C2C1)C(=O)OC3O (stereo not given),-1.29%
5,COc1cc(C)c(C(=O)Oc2cc(C)c(C(=O)Oc3cc(C)c(C(=O)NC(C)C(=O)O)c(O)c3)c(O[C@@H]3O[C@H](CO)[C@@H](O)[C@H](O)[C@H]3OC(C)=O)c2)c(OC)c1 (stereo not given in full),-4.12% [at 16.9 µM]
6,CCC(C)C1NC(=O)C2CCCN2C(=O)C(C(C)C)NC(=O)c2ccccc2NC(=O)C(Cc2ccc(O)cc2)NC(=O)C(C)NC(=O)C(C(C)O)NC1=O (stereo not given) (cyclo([2Abz]VPITAY); configuration not given here),-5.87% [at 16.9 µM]
7,COCCN(C)Cc1ccc2nc3sc(C(=O)N(C)C4CCCCC4)cn3c2c1,13%
8,COC(=O)C1=COC(OC2OC(CO)C(O)C(O)C2O)C2C1CC(OC(=O)C(O)CC(=O)O)C2C (stereo not given),-0.662% [at 28 µM]
9,C=C1CC[C@@H]2[C@@](C)(CO[C@@H]3O[C@H](CO)C(O)[C@H](O)C3O)[C@H](O)CC[C@@]2(C)[C@@H]1CC/C(C)=C/CO (stereo not given in full),-1.27% [at 16.9 µM]
10,CC1=C(C)C(=O)OC(C(C)C2CCC3C4CC=C5CC(OC6OC(COC7OC(CO)C(O)C(O)C7O)C(O)C(O)C6O)CC(O)C5(C)C4CCC23C)C1 (stereo not given),10.6% [at 16.9 µM]
11,C=C1CC[C@@H]2C(C)(C)CCC[C@@]2(C)[C@@H]1CC/C(=C/C(=O)OC)COC(C)=O,-0.876%
12,C=C1CCC2C(C)(C)CC(O)CC2(C)C1CCC(C)CC(=O)O (stereo not given),-11.6%
13,C[C@]12C=CC(=O)C=C1CC[C@@H]1[C@@H]2[C@@H](O)C[C@@]2(C)[C@H]1CC[C@]2(O)C(=O)COC(=O)CCC(=O)O,-5.57%
14,CO[C@H]1O[C@@H]2O[C@@]3(C)CCC4[C@H](C)CCC([C@H]1C)[C@]42OO3 (stereo not given in full),-3.09%
15,C=C1C(=O)OC2/C=C(\C)CC3C=C(CC/C=C(\C)CCC12)C(=O)O3 (stereo not given),7.5%
16,Cc1onc(-c2c(F)cccc2Cl)c1C(=O)N[C@@H]1C(=O)N2[C@@H]1SC(C)(C)[C@@H]2C(=O)O,-11.9%
17,C[C@H](NC(=O)CCc1nc2ccccc2c(=O)[nH]1)c1ccccc1,7.52%
18,C=C1CCC2C(C)(C)CCC[C@]2(C)[C@H]1C/C=C(\CO)C(=O)C(=O)O (stereo not given in full),2.96%
19,CNc1nc(Cc2ccccc2)nc2c1CCNC[C@@H]2C,8.04%
20,C[C@H]1CC[C@@]2(OC1)O[C@H]1CC3C4CC=C5C[C@H](O)C[C@@H](O[C@@H]6O[C@@H](C)[C@H](O)[C@@H](O)[C@H]6O[C@@H]6O[C@@H](C)[C@H](O)[C@@H](O)[C@H]6O)[C@]5(C)C4CC[C@]3(C)[C@H]1[C@@H]2C (stereo not given in full),-7.5% [at 16.9 µM]

row,Structure (SMILES),"activity change, negative = inhibition"
1,COc1cc(O)c2c(c1)C1(OC2=O)C(C)=CC(=O)C1O (stereo not given),-7.55%
2,C[C@@H]1O[C@@H](O[C@H]2[C@H](O)[C@@H](O[C@@H]3O[C@H](CO)[C@H](O)[C@H](O)[C@H]3O)[C@H](O[C@H]3CC[C@@]4(C)C(CC[C@]5(C)C4CC=C4[C@@H]6CC(C)(C)CC[C@]6(C(=O)O[C@@H]6O[C@H](CO)[C@@H](O)[C@H](O)[C@H]6O)CC[C@]45C)C3(C)C)O[C@@H]2C(=O)O)[C@H](O)[C@H](O)[C@H]1O (stereo not given in full),4.84% [at 16.9 µM]
3,COc1cc(NS(=O)(=O)c2ccc(N)cc2)nc(C)n1,-1.6%
4,C=C(C)C1Cc2c(ccc3c2OCC(c2ccc(O)cc2O)C3)O1 (stereo not given),-2.78%
5,C[C@@H]1C(=O)O[C@H](C)[C@H]1C[C@@H](O)[C@](C)(O)[C@H]1CC[C@@]2(O)C3=CC(=O)[C@@H]4C[C@@H](O)[C@@H](O)C[C@]4(C)C3CC[C@]12C (stereo not given in full),10.1% [at 28 µM]
6,CC(=O)OCC1OC(OC2COC(OC3COC(OC4C(OC5C(CO)OC(OC6CCC7(C)C(CCC8(C)C7CC=C7C9CC(C)(C)CCC9(C(=O)OC9OC(CO)C(O)C(O)C9OC9OCC(OC%10OCC(O)(CO)C%10O)C(O)C9O)C(O)CC78C)C6(C)C)C(O)C5O)OCC(O)C4O)C(O)C3O)C(O)C2O)C(OC(=O)/C=C/c2ccccc2)C(O)C1OC(C)=O (stereo not given),6.5% [at 11.2 µM]
7,C=C1CC[C@@H]2[C@](C)(CO)[C@H](O)CC[C@@]2(C)[C@@H]1C/C=C1/C(=O)OCC1O (stereo not given in full),6.35%
8,C=C1C[C@@]23CCC4[C@@](C)(CCC[C@@]4(C)C(=O)OC)C2CC[C@@H]1C3 (stereo not given in full),-1.23%
9,OC[C@H]1O[C@@H](OCCc2ccccc2)[C@H](O[C@@H]2OC[C@@H](O)[C@H](O)[C@H]2O)[C@@H](O)[C@@H]1O,-1.72% [at 28 µM]
10,C=C(COC(=O)C(C)C)C1Oc2cc(C(C)=O)ccc2C1OC(=O)C(C)C (stereo not given),-11.3%
11,Cc1cn2c(N)c(Cl)cc(C(=O)NCC3CCN(CC(C)C)CC3)c2n1,0.505%
12,CC(C)C(=O)O[C@@H]1[C@@H](O)[C@@H](O[C@H]2O[C@H](CO)[C@@H](O)[C@H](O)[C@H]2O)O[C@H](CO)[C@H]1O,4.69% [at 28 µM]
13,CC(=O)OC1CC(C)C2(CCC3(CC(=O)OC3O)O2)C2(C)CCCC(C)(C)C12 (stereo not given),0.786% [at 28 µM]
14,C[C@H]1CC(=O)C2=C(C1)C(O)C(O)[C@@]1(O)[C@H]2C(=O)c2cccc(O)c2[C@@H]1O (stereo not given in full),0.614%
15,CN1[C@@H]2CC[C@H]1CC(NC(=O)n1c(=O)[nH]c3ccccc31)C2 (stereo not given in full),3.46%
16,C/C(=C/CO)CC[C@@H]1[C@@](C)(O)CCC2C(C)(C)CCC[C@]21C (stereo not given in full),10.4%
17,CC(=O)OC(C)(C)/C=C/C(=O)[C@](C)(O)[C@H]1C(O)C[C@@]2(C)[C@@H]3CC=C4[C@@H](C=C(O[C@@H]5O[C@H](CO)[C@@H](O)[C@H](O)[C@H]5O)C(=O)C4(C)C)[C@]3(C)C(=O)C[C@]12C (stereo not given in full),-2.9% [at 16.9 µM]
18,CC1OC(O[C@@H]2[C@H](O)[C@@H](OC3OC(CO)C(O)C(O)C3O)[C@H](OC(=O)[C@]34CCC(C)(C)C[C@H]3C3=CCC5[C@@]6(C)CC[C@H](O[C@@H]7O[C@H](C(=O)O)[C@@H](O)[C@H](O[C@@H]8OC[C@@H](O)[C@H](O)[C@H]8O)[C@H]7O[C@@H]7O[C@H](CO)[C@H](O)[C@H](O)[C@H]7O)[C@@](C)(C=O)C6CC[C@@]5(C)[C@]3(C)C[C@H]4O)O[C@@H]2C)C(O)C(O)C1OC1OCC(O)C(O)C1O (stereo not given in full),2.11% [at 11.2 µM]
19,CC1CC[C@]2(C(=O)O)CC[C@]3(C(=O)O)C(=CCC4[C@@]5(C)CC[C@H](OC6OC(C)C(O)C(OC7OC(CO)C(O)C(O)C7O)C6O)C(C)(C)C5CC[C@]43C)C2C1C (stereo not given in full),2.12% [at 16.9 µM]
20,COC(=O)CC1(O)C(=O)Nc2ccccc21 (stereo not given),5.94%

# Source: PubChem BioAssay (NCATS)
